The list is not random: actives were taken first. Their share in the collection is about 6.1%.
DRD3 antagonist: blocks the human D3 dopamine receptor | D3R cells, DiscoveRx beta-arrestin luminescence, antagonist mode; active compounds read low | P35462 | max response, negative = inhibition, % | hit rate 2.5% among 360,000; in the data active means max response below about -50%; inconclusive means no clear call, values can overlap the other calls
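Cells expressing the human receptor were seeded at 1500 cells/well, incubated overnight at 37 degrees C in 5% CO2, then exposed to library compounds with dopamine controls for 90 minutes at 37 degrees C before luminescent detection.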
D3 ag: D3 dopamine receptor (human) agonism | D3R DiscoveRx beta-arrestin cells, luminescence, 90 min | P35462 | hit rate 0.58% among 410,000 | max activation, %; in the data active means max activation above about 30%
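Agonist mode: compounds and dopamine controls were applied to plated cells for 90 min at 37 degrees C after an overnight attachment at 1500 cells/well. Luminescent read-out followed 30 - 60 minutes at room temperature with DiscoveRx detection reagent.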
D1 agonist: human D1 receptor agonism. P21728. HEK293 T-REx D1 cells, calcium flux, agonist mode. activation, % at 2 µM. hit rate 1% among 360,000. AID 504660; in the data active means activation above about 30%
Target sequence (P21728 whole entry, looked up): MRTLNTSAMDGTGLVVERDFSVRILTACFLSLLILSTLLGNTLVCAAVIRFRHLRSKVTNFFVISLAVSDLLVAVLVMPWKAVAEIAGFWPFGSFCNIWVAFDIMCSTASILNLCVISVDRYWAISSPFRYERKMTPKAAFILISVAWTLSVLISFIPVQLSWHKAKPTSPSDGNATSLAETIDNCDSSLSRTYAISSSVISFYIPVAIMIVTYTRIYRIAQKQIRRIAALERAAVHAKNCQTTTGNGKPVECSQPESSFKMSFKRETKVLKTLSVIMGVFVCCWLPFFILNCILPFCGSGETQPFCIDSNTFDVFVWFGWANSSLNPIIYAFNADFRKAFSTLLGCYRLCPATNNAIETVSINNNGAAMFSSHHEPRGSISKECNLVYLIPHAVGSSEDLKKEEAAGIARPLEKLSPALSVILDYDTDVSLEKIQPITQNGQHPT
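Agonism was scored from calcium flux recorded over 180 s (1 read/s) after pintool compound addition, following a 10-cycle baseline. Cells were inducible force-coupled HEK293 TREx D1, plated overnight at 30 C and loaded with no-wash calcium dye.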
D1 antag: antagonists of human D1 dopamine receptor; P21728; HEK293 TREx D1 cells, calcium flux, dopamine EC80; active compounds read low; activity change, negative = inhibition, % at 10 µM; hit rate 3.2% among 360,000; AID 504652; in the data active means activity change below about -30%
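HEK293 T-REx cells expressing inducible, force-coupled D1 receptor; no-wash Ca dye, 30–90 min RT. Cmpd → 180 s read at 1 Hz → EC80 DA → 180 s read.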
D1 PAM: enhances dopamine response at the human D1 receptor. P21728. HEK293 TREx D1 cells, calcium flux, dopamine EC20 potentiation. potentiation, % at 10 µM. hit rate 0.036% among 360,000. AID 504651; in the data active means potentiation above about 30%
Numbers stand for hits; ! = not confirmed by another sample.

COc1ccc(F)cc1-c1cc(NC=O)c2ncc(-c3cccc(C(=O)N(C)C)c3)n2c1 was read as DRD3 antagonist inconclusive and D3 ag 52.
For CCOCCCNC(=O)c1[nH]c2cc(OC)ccc2c1Sc1ccccc1 the results were D3 ag inactive, D1 agonist inactive, D1 antag inactive and D1 PAM inactive.
For Cc1ccc(C(=O)NCCN2CCC(n3c(=O)[nH]c4ccccc43)CC2)cc1 the results were DRD3 antagonist -106 and D3 ag inactive.
For CCc1ccc(Oc2c(C(F)(F)F)oc3c(CN4CCC(C)CC4)c(O)ccc3c2=O)cc1 the results were D3 ag inactive, D1 agonist inactive, D1 antag inactive and D1 PAM inactive.
Screening C[C@H](NC(=O)c1nc[nH]c1C(=O)N1CCNCC1)C(=O)OC(C)(C)C returned DRD3 antagonist inactive, D3 ag inactive, D1 agonist inactive, D1 antag inactive and D1 PAM inactive.
CC(=O)c1cc(C#N)c(SCC(=O)O)nc1C was read as DRD3 antagonist inactive, D3 ag inactive, D1 agonist inactive, D1 antag inactive and D1 PAM inactive.
Screening COc1cc(C2c3cc(O)c(OC)cc3CC(C(=O)O)C2CO)ccc1O (centres undefined) returned DRD3 antagonist inactive and D3 ag 71.
`COc1ccccc1NS(=O)(=O)c1cccc(C(=O)NCC(c2ccco2)N(C)C)c1` (centres undefined) gave DRD3 antagonist -68.3, D3 ag inactive, D1 agonist inactive, D1 antag inactive and D1 PAM inactive.
For COc1ccc(CC2(CO)CCN(Cc3cnn(-c4ccccc4OC)c3)CC2)cc1 the results were DRD3 antagonist -89, D3 ag inactive, D1 agonist inactive, D1 antag inactive and D1 PAM inactive.
O=C1OC2(c3ccc(O)cc3Oc3cc(O)ccc32)c2ccccc21 was read as D3 ag 30.
`NC(=NCCCCCCN=C(N)/N=C(\N)Nc1ccc(Cl)cc1)/N=C(\N)Nc1ccc(Cl)cc1` gave DRD3 antagonist -51.4!, D3 ag inactive, D1 agonist inactive, D1 antag -81.6 and D1 PAM inactive.
For CCN1CCc2nc3sc(C(=O)c4ccc(F)cc4)c(N)c3cc2C1 the results were D3 ag inactive, D1 agonist 30, D1 antag inactive and D1 PAM inactive.
COc1ccccc1C1CCN(Cc2ccc(Cl)c(Cl)c2)CC1 was read as DRD3 antagonist -79.0, D3 ag inactive, D1 agonist inactive, D1 antag inactive and D1 PAM inactive.
O=C(Nc1nonc1-c1ccc(Cl)cc1)c1ccccc1 was read as DRD3 antagonist inactive, D3 ag inactive, D1 agonist inactive, D1 antag inactive and D1 PAM inactive.
Screening O=C(CN(c1cccc(C(F)(F)F)c1)S(=O)(=O)c1ccc(Cl)c([N+](=O)[O-])c1)NCc1ccccc1Cl returned DRD3 antagonist inactive, D3 ag inactive, D1 agonist inactive, D1 antag inactive and D1 PAM inactive.
CC(=O)N1CC(C)Sc2ccc(S(=O)(=O)NCCc3ccccc3)cc21 (centres undefined) was read as DRD3 antagonist inactive, D3 ag inactive, D1 agonist inactive, D1 antag inactive and D1 PAM inactive.
Cc1ccc(S(=O)(=O)N2CCCCC2)cc1NC(=O)CSc1nccn1C was read as DRD3 antagonist inactive, D3 ag inactive, D1 agonist inactive, D1 antag inactive and D1 PAM inactive.
O=[N+]([O-])O[C@@H]1CO[C@H]2[C@@H]1OC[C@@H]2O was read as D3 ag inactive.
Screening Cn1cc(CN2CCc3sccc3C2)c(-c2ccccc2F)n1 returned DRD3 antagonist -91.2, D3 ag inactive, D1 agonist inactive, D1 antag inactive and D1 PAM inactive.
CCc1ccc(NC(=O)N(Cc2c[nH]c3ccccc23)C2CCCCC2)cc1 was read as D3 ag inactive, D1 agonist inactive, D1 antag inactive and D1 PAM inactive.
`COC(=O)[C@]1(Cc2ccccc2)N[C@H](CN(C)C(C)=O)[C@@H]2C(=O)N(Cc3ccccc3)C(=O)[C@@H]21` gave DRD3 antagonist -53.0 and D3 ag inactive.

High-throughput results (PubChem BioAssay)
